The target in assay [1] is Paired box protein Pax-6 (Homo sapiens) (UniProt P26367). The experiment in a line: ATG_Pax6_CIS: Attagene CIS-FACTORIAL HepG2 Assay for human Paired Box 6 (PAX6) (AID 2282956). To be noted: HepG2 CIS-FACTORIAL PAX6 reporter transcription, RNA readout; actives raise or lower the signal. The method in brief: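 DMSO-referenced bidirectional fits of reporter mRNA fluorescence; HepG2 with transient cis-promoter MRTUs, 24 h post-dose, RT-PCR plus capillary electrophoresis detection.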

The nature of assay [2]: ATG_PPRE_CIS: Attagene CIS-FACTORIAL HepG2 Assay for human Peroxisome Proliferator-activated Response Element (PPRE) (AID 2282958). To be noted: HepG2 PPRE cis-element reporter, Attagene transcription factor profiling; actives raise or lower the signal. The method in brief: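 After human HepG2 hepatoma cells were transiently transfected with cis-promoter reporter constructs, they were exposed to test chemicals for 24 hours. Reporter RNA was then reverse-transcribed, PCR-amplified, FAM-labeled, HpaI-digested and quantified by capillary electrophoresis.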

Assay [3] can be described thus: ATG_RORE_CIS: Attagene CIS-FACTORIAL HepG2 Assay for human RAR-related Orphan Receptor Element (RORE) (AID 2282959). To be noted: HepG2 Attagene cis-factorial RORE reporter, mRNA; actives raise or lower the signal. The gist of the method:
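Measured here: transcript induction of a cis-regulated reporter in HepG2 cells transiently transfected via FuGene 6. After 24 h, RNA was processed by RT-PCR and fluorescent capillary electrophoresis; DMSO defined baseline activity.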

Assay [4] in a line: ATG_Sox_CIS: Attagene CIS-FACTORIAL HepG2 Assay for human SRY-box transcription factor (SOX) (AID 2282960). To be noted: HepG2 Attagene cis-factorial SOX reporter, mRNA; actives raise or lower the signal. The method in brief:
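Using transiently transfected HepG2 cells, reporter transcription driven by cis elements was assessed 24 h after dosing. Signal was fluorescence of capillary-separated RT-PCR products, with DMSO defining baseline activity.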

Assay [5] is described as follows: ATG_SREBP_CIS: Attagene CIS-FACTORIAL HepG2 Assay for human Sterol Regulatory Element Binding (SREBP) (AID 2282962). To be noted: HepG2 Attagene cis-factorial SREBP reporter, mRNA; actives raise or lower the signal. The gist of the method: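 In this cis-format assay, HepG2 liver cells express reporters controlled by promoter elements responsive to native transcription factors. Exposure lasts 24 h; reporter mRNA fluorescence from capillary electrophoresis gives the signal, fitted bidirectionally against DMSO.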

Assay [6] deals with Signal transducer and activator of transcription 3 (Homo sapiens) (UniProt P40763). The experiment in a line: ATG_STAT3_CIS: Attagene CIS-FACTORIAL HepG2 Assay for human Signal Transducer and Activator of Transcription 3 (STAT3) (AID 2282963). To be noted: HepG2, Attagene cis-factorial STAT3 reporter transcription; actives raise or lower the signal. The gist of the method: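 Uses human liver HepG2 transiently carrying cis-regulated reporter transcription units. Following 24 h dosing, reporter mRNA induction was detected by RT-PCR and capillary electrophoresis, analysed bidirectionally versus DMSO.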

Assay [7] in a line: ATG_TA_CIS: Attagene CIS-FACTORIAL HepG2 Assay for human TA Basal Promoter (AID 2282964). To be noted: HepG2 Attagene CIS-factorial TA basal promoter reporter; actives raise or lower the signal. The method in brief:
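Transient MRTU transfection of HepG2 preceded 24 h compound exposure. Reporter mRNA levels were then read by RT-PCR with capillary electrophoresis, and this background-control endpoint was fitted bidirectionally to DMSO.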

The nature of assay [8]: ATG_TCF_b_cat_CIS: Attagene CIS-FACTORIAL HepG2 Assay for human T-Cell-Factor with beta-catenin (TCF/b-cat) (AID 2282965). To be noted: HepG2 TCF/beta-catenin cis-reporter transcription, actives raise or lower the signal. The gist of the method:
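HepG2 cells transiently transfected with multiple cis-promoter-regulated reporter transcription units, so endogenous transcription factor activity is measured. Reporter mRNA read 24 hours after dosing by RT-PCR, fluorescent labelling and capillary electrophoresis; bidirectional fitting against DMSO.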

Assay [9] is described as follows: ATG_TAL_CIS: Attagene CIS-FACTORIAL HepG2 Assay for human TAL Basal Promoter (AID 2282966).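 Note: background control endpoint measuring basal TAL promoter reporter mRNA not a specific factor.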 To be noted: HepG2 Attagene cis-factorial TAL promoter reporter; actives raise or lower the signal. The gist of the method:
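Background-control endpoint: basal TAL promoter reporter transcripts in transiently transfected HepG2, measured 24 h after dosing. Read-out by RT-PCR with fluorescent primer extension and capillary electrophoresis; gain or loss of signal fitted relative to DMSO.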

Assay [10] in a line: ATG_TGFb_CIS: Attagene CIS-FACTORIAL HepG2 Assay for human Transforming Growth Factor (TGF) (AID 2282967). To be noted: HepG2 Attagene CIS TGFb reporter, mRNA transcription; actives raise or lower the signal. The gist of the method:
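After a 24-hour incubation with compound, transfected HepG2 cells were lysed for RNA; reporter cDNA was amplified, fluorescently end-labeled and separated by CE. DMSO served as baseline for bidirectional fits.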

The target of assay [11] is Nuclear receptor subfamily 1 group I member 3 (Homo sapiens) (UniProt Q14994). Briefly: ATG_CAR_TRANS: Attagene TRANS-FACTORIAL HepG2 Assay for human Constitutive Androstane Receptor (CAR) (AID 2282969; active = hit-call score of the fitted dose curve at least 0.9, where 1 is the maximum;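 note: activators raise reporter mRNA above DMSO so AC50 marks induction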). To be noted: HepG2 Attagene TRANS-FACTORIAL CAR reporter. The method in brief: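 Steps: transient transfection of HepG2 with multiple GAL4-UAS reporter units; 24 h compound incubation; RNA isolation, RT-PCR, 6-FAM primer extension, HpaI digest; capillary electrophoresis. Gain-of-signal relative to DMSO negative control.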

Assay [12] has as its target Estrogen receptor (Homo sapiens) (UniProt P03372). Briefly: ATG_ERa_TRANS: Attagene TRANS-FACTORIAL HepG2 Assay for human Estrogen Receptor alpha (ERa) (AID 2282970; active = hit-call score of the fitted dose curve at least 0.9, where 1 is the maximum). To be noted: HepG2 Attagene TRANS ERa GAL4 reporter, mRNA. The gist of the method:
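Reporter transcripts were measured 24 h after dosing by RT-PCR with fluorescent primer extension and capillary electrophoresis. The system is transiently transfected HepG2 expressing exogenous NR-Gal4 chimeras driving GAL4-UAS reporters; DMSO is the baseline.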

Assay [13] has as its target X-box-binding protein 1 (Homo sapiens) (UniProt P17861). Briefly: ATG_Xbp1_CIS: Attagene CIS-FACTORIAL HepG2 Assay for human X-box Binding Protein 1 (XBP1) (AID 2282972). To be noted: HepG2 XBP1 cis-element reporter, Attagene multiplex; actives raise or lower the signal. The method in brief: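 Changes in reporter transcript abundance, read by RT-PCR and capillary electrophoresis, reflect endogenous transcription factor activity. Transfected HepG2 cells received compound for 24 hours; DMSO defined baseline for bidirectional analysis.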

The nature of assay [14]: ATG_M_19_TRANS: Attagene TRANS-FACTORIAL HepG2 Assay for M19 Transcription Factor (Internal Marker) (AID 2282974; active = hit-call score of the fitted dose curve at least 0.9, where 1 is the maximum). To be noted: HepG2 Attagene TRANS-FACTORIAL M19 internal marker reporter. The gist of the method:
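Gain-of-signal in reporter mRNA, relative to DMSO, was scored from capillary electrophoresis fluorescence. HepG2 cells carried transiently transfected multiple reporter transcription units and were incubated with test chemicals for 24 h.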

Assay [15] deals with Estrogen-related receptor gamma (Homo sapiens) (UniProt P62508). Briefly: ATG_ERRg_TRANS: Attagene TRANS-FACTORIAL HepG2 Assay for human Estrogen-Related Receptor gamma (ERRg) (AID 2282977; active = hit-call score of the fitted dose curve at least 0.9, where 1 is the maximum;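 note: hits increase reporter signal over DMSO so potencies reflect activators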). To be noted: HepG2 Attagene TRANS reporter, ERRg transactivation. The method in brief: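 Readout: fluorescent reporter-mRNA fragments resolved by capillary electrophoresis after RT-PCR and HpaI cut. Cells: transiently transfected HepG2 carrying GAL4-UAS reporters driven by exogenous NR-Gal4 chimeras, dosed 24 h. Activity fitted upward relative to DMSO baseline.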

Assay [16] in a line: ATG_VDRE_CIS: Attagene CIS-FACTORIAL HepG2 Assay for human Vitamin D Receptor Element (VDRE) (AID 2282968). To be noted: HepG2 VDRE cis-reporter transcription, actives raise or lower the signal. The gist of the method: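 Transfected HepG2 reporter cells, chemical treatment 24 h. RNA isolated, cDNA amplified with reporter-specific primers, products analysed by capillary electrophoresis. Endpoint fitted in both directions versus DMSO.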

The target in assay [17] is Transcription factor Sp1 (Homo sapiens) (UniProt P08047). The experiment in a line: ATG_Sp1_CIS: Attagene CIS-FACTORIAL HepG2 Assay for human Specificity Protein 1 (Sp1) (AID 2282961). To be noted: HepG2 Sp1 cis-reporter transcription, actives raise or lower the signal. The gist of the method: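 After transient transfection of HepG2 cells with cis-promoter reporter units and 24 h chemical treatment, reporter transcripts were quantified by RT-PCR and capillary electrophoresis fluorescence. Gain- and loss-of-signal fitted against DMSO.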

The target of assay [18] is Steroid hormone receptor ERR1 (Homo sapiens) (UniProt P11474). Briefly: ATG_ERRa_TRANS: Attagene TRANS-FACTORIAL HepG2 Assay for human Estrogen-Related Receptor alpha (ERRa) (AID 2282971; active = hit-call score of the fitted dose curve at least 0.9, where 1 is the maximum). To be noted: HepG2 Attagene TRANS reporter, ERRa transactivation. The method in brief: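 Reporter transcripts from ERRa-Gal4 chimera activity measured in transiently transfected human HepG2 cells 24 hours after dosing, using RT-PCR with 6-FAM primer extension, HpaI digestion and capillary electrophoresis; DMSO is baseline.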

Results filed as inconclusive are left out. Active and inactive are the calls of the source. Rule for the calls, unless noted: active = hit-call score of the fitted dose curve at least 0.9, where 1 is the maximum; inactive = score below 0.9.

For orientation: AC50 means the concentration at which the activity in the assay is half-maximal.

Chain of Signal transducer and activator of transcription 3 (Homo sapiens) (P40763 whole entry, looked up): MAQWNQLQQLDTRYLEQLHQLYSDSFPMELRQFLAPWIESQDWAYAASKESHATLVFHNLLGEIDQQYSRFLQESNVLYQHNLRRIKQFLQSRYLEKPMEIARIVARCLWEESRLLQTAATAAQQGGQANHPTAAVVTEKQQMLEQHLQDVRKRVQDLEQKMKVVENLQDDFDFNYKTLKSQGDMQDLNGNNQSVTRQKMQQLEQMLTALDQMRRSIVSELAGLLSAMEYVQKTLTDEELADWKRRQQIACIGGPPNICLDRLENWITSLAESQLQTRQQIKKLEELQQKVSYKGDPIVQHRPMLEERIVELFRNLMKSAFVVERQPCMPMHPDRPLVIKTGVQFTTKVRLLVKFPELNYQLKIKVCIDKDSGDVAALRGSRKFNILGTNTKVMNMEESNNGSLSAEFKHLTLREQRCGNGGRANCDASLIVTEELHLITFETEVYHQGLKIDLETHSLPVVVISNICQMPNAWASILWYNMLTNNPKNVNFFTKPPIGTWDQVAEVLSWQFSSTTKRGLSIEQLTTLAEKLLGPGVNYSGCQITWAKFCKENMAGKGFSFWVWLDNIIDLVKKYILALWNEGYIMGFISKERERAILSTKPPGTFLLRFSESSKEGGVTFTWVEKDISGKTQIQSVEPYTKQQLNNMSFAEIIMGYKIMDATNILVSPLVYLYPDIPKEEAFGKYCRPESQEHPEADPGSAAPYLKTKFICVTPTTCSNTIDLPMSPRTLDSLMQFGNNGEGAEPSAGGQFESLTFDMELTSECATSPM
Chain of X-box-binding protein 1 (Homo sapiens) (P17861 whole entry, looked up): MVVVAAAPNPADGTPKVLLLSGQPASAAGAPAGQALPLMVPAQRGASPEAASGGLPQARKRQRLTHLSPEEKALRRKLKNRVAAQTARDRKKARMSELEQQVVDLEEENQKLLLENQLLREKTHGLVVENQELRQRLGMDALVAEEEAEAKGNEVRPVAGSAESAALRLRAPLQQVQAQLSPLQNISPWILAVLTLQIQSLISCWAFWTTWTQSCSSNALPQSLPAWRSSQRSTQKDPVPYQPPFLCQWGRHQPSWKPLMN
Chain of Transcription factor Sp1 (Homo sapiens) (P08047 whole entry, looked up): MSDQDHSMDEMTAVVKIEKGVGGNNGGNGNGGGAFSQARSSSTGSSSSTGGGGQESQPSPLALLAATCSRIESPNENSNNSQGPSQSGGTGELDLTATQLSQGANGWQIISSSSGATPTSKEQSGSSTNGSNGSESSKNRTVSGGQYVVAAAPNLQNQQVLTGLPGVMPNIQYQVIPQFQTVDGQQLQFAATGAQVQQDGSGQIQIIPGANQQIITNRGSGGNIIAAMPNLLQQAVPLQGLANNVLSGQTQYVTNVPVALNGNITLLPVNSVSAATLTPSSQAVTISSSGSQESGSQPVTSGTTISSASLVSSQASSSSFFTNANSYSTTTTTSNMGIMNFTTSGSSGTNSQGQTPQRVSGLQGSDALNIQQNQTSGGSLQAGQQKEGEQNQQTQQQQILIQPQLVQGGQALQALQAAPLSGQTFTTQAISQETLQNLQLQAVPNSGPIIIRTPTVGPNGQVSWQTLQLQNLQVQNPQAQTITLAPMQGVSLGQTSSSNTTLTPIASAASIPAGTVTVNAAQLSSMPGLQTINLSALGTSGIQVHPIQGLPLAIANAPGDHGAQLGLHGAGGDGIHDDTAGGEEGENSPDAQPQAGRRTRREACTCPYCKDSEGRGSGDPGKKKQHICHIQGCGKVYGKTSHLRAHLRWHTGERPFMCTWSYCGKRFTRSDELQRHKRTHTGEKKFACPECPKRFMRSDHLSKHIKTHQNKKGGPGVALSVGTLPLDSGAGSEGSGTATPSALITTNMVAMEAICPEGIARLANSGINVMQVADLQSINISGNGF
Chain of Paired box protein Pax-6 (Homo sapiens) (P26367 whole entry, looked up): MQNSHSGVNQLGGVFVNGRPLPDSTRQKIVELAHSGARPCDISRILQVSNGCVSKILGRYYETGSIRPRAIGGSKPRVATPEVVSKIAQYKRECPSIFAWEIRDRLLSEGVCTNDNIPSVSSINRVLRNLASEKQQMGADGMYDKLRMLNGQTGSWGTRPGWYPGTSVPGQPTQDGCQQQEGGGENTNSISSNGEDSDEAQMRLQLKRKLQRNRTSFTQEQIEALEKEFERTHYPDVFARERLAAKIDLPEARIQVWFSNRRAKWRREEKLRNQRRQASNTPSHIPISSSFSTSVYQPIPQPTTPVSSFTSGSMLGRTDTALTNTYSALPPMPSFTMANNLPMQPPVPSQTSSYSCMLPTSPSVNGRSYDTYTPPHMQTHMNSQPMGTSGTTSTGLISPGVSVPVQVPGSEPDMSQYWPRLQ
Chain of Estrogen receptor (Homo sapiens) (P03372 whole entry, looked up, the tested form may be a part): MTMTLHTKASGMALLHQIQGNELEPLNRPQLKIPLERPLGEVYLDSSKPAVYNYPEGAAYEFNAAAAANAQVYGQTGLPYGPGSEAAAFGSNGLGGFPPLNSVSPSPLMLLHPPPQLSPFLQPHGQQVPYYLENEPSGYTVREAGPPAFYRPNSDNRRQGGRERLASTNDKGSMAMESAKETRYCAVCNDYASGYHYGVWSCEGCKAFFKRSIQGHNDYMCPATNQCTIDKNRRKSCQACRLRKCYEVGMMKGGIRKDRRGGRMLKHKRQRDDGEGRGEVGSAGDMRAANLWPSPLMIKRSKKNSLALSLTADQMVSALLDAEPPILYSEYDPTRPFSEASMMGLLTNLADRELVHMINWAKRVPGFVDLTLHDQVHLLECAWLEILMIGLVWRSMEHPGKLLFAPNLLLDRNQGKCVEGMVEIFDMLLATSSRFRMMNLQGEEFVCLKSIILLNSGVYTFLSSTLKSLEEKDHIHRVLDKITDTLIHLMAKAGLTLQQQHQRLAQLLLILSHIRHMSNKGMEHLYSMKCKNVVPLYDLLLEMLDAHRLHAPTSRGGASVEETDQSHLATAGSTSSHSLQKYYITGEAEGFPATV
Chain of Nuclear receptor subfamily 1 group I member 3 (Homo sapiens) (Q14994 whole entry, looked up, the tested form may be a part): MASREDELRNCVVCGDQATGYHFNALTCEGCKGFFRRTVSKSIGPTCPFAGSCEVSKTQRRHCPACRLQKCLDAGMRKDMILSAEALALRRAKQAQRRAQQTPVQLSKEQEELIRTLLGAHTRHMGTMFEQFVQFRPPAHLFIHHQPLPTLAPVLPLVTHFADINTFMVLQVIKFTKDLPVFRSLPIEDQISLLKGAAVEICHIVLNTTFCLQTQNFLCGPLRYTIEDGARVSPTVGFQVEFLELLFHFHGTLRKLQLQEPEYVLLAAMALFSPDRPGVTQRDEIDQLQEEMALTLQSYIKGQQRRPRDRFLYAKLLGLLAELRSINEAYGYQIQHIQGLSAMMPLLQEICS
Chain of Estrogen-related receptor gamma (Homo sapiens) (P62508 whole entry, looked up, the tested form may be a part): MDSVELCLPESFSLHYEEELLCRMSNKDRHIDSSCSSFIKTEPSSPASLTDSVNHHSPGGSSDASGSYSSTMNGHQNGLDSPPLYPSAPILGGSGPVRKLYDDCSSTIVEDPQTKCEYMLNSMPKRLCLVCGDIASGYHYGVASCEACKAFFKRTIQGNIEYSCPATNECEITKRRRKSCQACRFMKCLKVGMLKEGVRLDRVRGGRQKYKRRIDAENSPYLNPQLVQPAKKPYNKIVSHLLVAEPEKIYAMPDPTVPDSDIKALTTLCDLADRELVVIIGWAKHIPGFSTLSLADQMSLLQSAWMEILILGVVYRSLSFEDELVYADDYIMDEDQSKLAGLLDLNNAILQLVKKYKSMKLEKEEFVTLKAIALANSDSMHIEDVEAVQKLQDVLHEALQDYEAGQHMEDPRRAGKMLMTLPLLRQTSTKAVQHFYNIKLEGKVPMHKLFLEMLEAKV
Chain of Steroid hormone receptor ERR1 (Homo sapiens) (P11474 whole entry, looked up, the tested form may be a part): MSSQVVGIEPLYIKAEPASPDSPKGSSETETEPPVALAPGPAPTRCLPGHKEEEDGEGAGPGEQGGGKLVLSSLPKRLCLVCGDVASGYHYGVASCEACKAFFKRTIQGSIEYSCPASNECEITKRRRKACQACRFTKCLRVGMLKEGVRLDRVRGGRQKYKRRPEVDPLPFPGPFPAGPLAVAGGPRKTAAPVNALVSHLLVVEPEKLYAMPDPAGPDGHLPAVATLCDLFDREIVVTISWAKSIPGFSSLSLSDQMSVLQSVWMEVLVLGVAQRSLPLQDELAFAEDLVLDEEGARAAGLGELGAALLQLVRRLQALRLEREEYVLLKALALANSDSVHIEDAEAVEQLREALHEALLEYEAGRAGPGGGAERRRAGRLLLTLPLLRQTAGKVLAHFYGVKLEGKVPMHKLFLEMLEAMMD

Consider `O=C(NS(=O)(=O)/C=C/c1ccccc1)c1ccc(F)cc1Cl`, for which the molecule was called inactive in assay [1], in [2], in assay [3], in [4], in assay [5] and in assay [6]. Besides, the result in assay [7], in [8], in [9], in assay [10], in assay [11] and in [12] was inactive. The outcome in [13], in assay [14] and in assay [15] was inactive.
On to `COc1ccc(/C=C/S(=O)(=O)NC(=O)c2ccc(C)cc2Cl)cc1`, for which the molecule was called inactive in assay [1], in assay [2], in assay [3], in assay [4], in [5] and in assay [6]. Moreover, the call in [7], in assay [8], in assay [9], in assay [10], in [16] and in assay [13] was inactive. In addition, the outcome in [14] was inactive.
On to `Cc1[nH]cnc1C[C@H]1CCc2c(C)c3ccccc3n2C1=O`, for which the half-maximal activity concentration (AC50) was 37.2 µM (active) in assay [1]; 18.9 µM (active) in assay [3]; 29.7 µM (active) in assay [7]; 15.8 µM (active) in [8]; 40.8 µM (active) in assay [9]; 29.7 µM (active) in assay [16]. For the same molecule, in assay [13], the half-maximal activity concentration (AC50) was 20.4 µM (active). For the same molecule, the molecule was called inactive in [4], in assay [5], in assay [6], in assay [10] and in assay [15].
For `C=CCCCCCCCCC(=O)O`, the outcome in [1], in [3], in [4], in [17], in [5] and in [6] was inactive. The molecule was called inactive in assay [7], in [8], in assay [9], in assay [10], in assay [16] and in assay [12]. The molecule was called inactive in assay [13] and in assay [14].
As for `O=C(CCCCCCCCc1cccnc1)N1CCC(C=C(c2ccccc2)c2ccccc2)CC1`, the concentration at half-maximal activity (AC50) in assay [1] was 9.32 µM (active); in [2], 1.07 µM (active); in assay [17] it was 8.56 µM (active); in [5] it was 8.12 µM (active); in [6], 19.5 µM (active); in assay [7] it was 16.1 µM (active). The half-maximal activity concentration (AC50) in assay [8] is 8.08 µM (active); in assay [16], 1.85 µM (active); in assay [13], 3.5 µM (active). Also, the result in assay [4], in assay [9], in [10] and in [18] was inactive.
On to `CCOC(=O)CC(CC(=O)OCC)(OC(C)=O)C(=O)OCC`, for which the outcome in assay [1], in assay [3], in [4], in assay [17], in assay [5] and in [6] was inactive. The molecule was classed as inactive in assay [7], in [8], in assay [9], in assay [10], in assay [16] and in [11]. Moreover, the molecule was called inactive in assay [13] and in assay [14].

These data come from PubChem BioAssay (EPA / NIEHS).
